Reference: PMC10812921, “Transcriptional Coactivator BOB1 (OBF1, OCA-B) Modulates the Specificity of DNA Recognition by the POU-Domain Factors OCT1 and OCT2 in a Monomeric Configuration”

Columns and labels:
POU1 (OCT1 POU domain) = POU1 (OCT1 POU domain) (human, UniProt P14859 260-458); experiment: EMSA-SELEX-seq; no BOB1; 20 mM Tris-HCl pH 7.6, 140 mM NaCl, 10% glycerol, 0.5 mM EDTA, 0.05% Triton X-100, 0.1 mg/mL BSA, 0.1 mg/mL poly(dI-dC), 5 mM DTT, room temperature, 20 min; high values mean tight binding; conditions: protein: recombinant; dsDNA, one strand shown
POU1 (OCT1 POU domain), sequence (P14859 260-458): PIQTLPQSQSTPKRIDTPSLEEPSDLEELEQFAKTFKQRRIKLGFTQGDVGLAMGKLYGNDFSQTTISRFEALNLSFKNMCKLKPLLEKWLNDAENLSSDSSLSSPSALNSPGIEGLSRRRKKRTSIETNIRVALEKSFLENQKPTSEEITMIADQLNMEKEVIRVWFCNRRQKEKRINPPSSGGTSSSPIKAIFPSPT
Method in brief: (§1)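 Tagged POU-domain proteins were produced in E. coli BL21, purified under denaturing conditions and renatured before use. They were mixed at 30 ng with 300 ng of a PCR-amplified double-stranded random 35-nt library, with or without 28 ng coactivator protein, in 20 μL Tris–HCl pH 7.6 binding buffer, incubating 20 min at RT. Complexes cut from native 6% PAGE were eluted and PCR-amplified over four rounds, then sequenced by Illumina, with binding preference taken as the percentage of sequenced 8-mers matching a motif pattern.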

POU2 (OCT2 POU domain) = molecular target: T1, POU2 (OCT2 POU domain) (human, UniProt P09086 175-386); experiment: as above; conditions: protein: recombinant; dsDNA, one strand shown
T1 sequence: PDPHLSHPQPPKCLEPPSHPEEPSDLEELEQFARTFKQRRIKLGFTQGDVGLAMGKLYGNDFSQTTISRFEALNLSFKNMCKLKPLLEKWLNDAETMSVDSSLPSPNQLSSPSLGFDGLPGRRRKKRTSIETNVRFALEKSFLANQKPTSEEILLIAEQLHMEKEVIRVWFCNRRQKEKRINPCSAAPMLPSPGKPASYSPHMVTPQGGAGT
Method in brief: as §1

[1] = molecular target: POU1 (OCT1 POU domain);BOB1 (OBF1, OCA-B) (human;human, UniProt P14859;Q16633 260-458;1-256, |); experiment: EMSA-SELEX-seq; with BOB1 (ternary complex band); 20 mM Tris-HCl pH 7.6, 140 mM NaCl, 10% glycerol, 0.5 mM EDTA, 0.05% Triton X-100, 0.1 mg/mL BSA, 0.1 mg/mL poly(dI-dC), 5 mM DTT, room temperature, 20 min; high values mean tight binding; conditions: protein: recombinant;recombinant; copies: 1;1; dsDNA, one strand shown
Method in brief: as §1

[2] = molecular target: T2, POU2 (OCT2 POU domain);BOB1 (OBF1, OCA-B) (human;human, UniProt P09086;Q16633 175-386;1-256, |); experiment: as above; conditions: protein: recombinant;recombinant; copies: 1;1; dsDNA, one strand shown
T2 sequence 1: T1 sequence
T2 sequence 2: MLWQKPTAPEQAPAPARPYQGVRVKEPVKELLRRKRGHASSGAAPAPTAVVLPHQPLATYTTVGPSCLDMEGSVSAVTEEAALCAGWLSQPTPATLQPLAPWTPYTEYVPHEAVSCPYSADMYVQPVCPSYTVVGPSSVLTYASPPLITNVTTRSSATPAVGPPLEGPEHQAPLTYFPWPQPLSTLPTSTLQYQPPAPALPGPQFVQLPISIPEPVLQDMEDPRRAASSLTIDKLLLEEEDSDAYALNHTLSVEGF
Method in brief: as §1

Row | Sequence | binding signal (POU1 (OCT1 POU domain)) | binding signal (POU2 (OCT2 POU domain)) | binding signal [1] | binding signal [2]
1 | ATGCCAAT | 0.0648 % of ANNNNAAN 8-mers | 0.0857 % of ANNNNAAN 8-mers | 0.0609 % of ANNNNAAN 8-mers | 0.0627 % of ANNNNAAN 8-mers
2 | AAACTAAC | 0.0256 % of ANNNNAAN 8-mers | 0.0316 % of ANNNNAAN 8-mers | 0.03 % of ANNNNAAN 8-mers | 0.0289 % of ANNNNAAN 8-mers
3 | AAAAAAAC | 0.0583 % of ANNNNAAN 8-mers | 0.0593 % of ANNNNAAN 8-mers | 0.0784 % of ANNNNAAN 8-mers | 0.0512 % of ANNNNAAN 8-mers
4 | ATACGAAT | 0.0908 % of ANNNNAAN 8-mers | 0.101 % of ANNNNAAN 8-mers | 0.0687 % of ANNNNAAN 8-mers | 0.0759 % of ANNNNAAN 8-mers
5 | ATACCAAC | 0.0244 % of ANNNNAAN 8-mers | 0.0276 % of ANNNNAAN 8-mers | 0.0242 % of ANNNNAAN 8-mers | 0.0215 % of ANNNNAAN 8-mers
6 | ACGATAAT | 0.0896 % of ANNNNAAN 8-mers | 0.123 % of ANNNNAAN 8-mers | 0.0535 % of ANNNNAAN 8-mers | 0.085 % of ANNNNAAN 8-mers
7 | AGGTGAAC | 0.021 % of ANNNNAAN 8-mers | 0.0259 % of ANNNNAAN 8-mers | 0.0222 % of ANNNNAAN 8-mers | 0.0264 % of ANNNNAAN 8-mers
8 | ATCCTAAA | 0.0267 % of ANNNNAAN 8-mers | 0.0328 % of ANNNNAAN 8-mers | 0.0285 % of ANNNNAAN 8-mers | 0.0421 % of ANNNNAAN 8-mers
9 | ATCTGAAC | 0.0275 % of ANNNNAAN 8-mers | 0.0265 % of ANNNNAAN 8-mers | 0.0258 % of ANNNNAAN 8-mers | 0.0429 % of ANNNNAAN 8-mers
10 | AGCTTAAA | 0.037 % of ANNNNAAN 8-mers | 0.0437 % of ANNNNAAN 8-mers | 0.0258 % of ANNNNAAN 8-mers | 0.0421 % of ANNNNAAN 8-mers
11 | AAATCAAT | 0.139 % of ANNNNAAN 8-mers | 0.143 % of ANNNNAAN 8-mers | 0.162 % of ANNNNAAN 8-mers | 0.148 % of ANNNNAAN 8-mers
12 | ACGGAAAC | 0.0198 % of ANNNNAAN 8-mers | 0.019 % of ANNNNAAN 8-mers | 0.0289 % of ANNNNAAN 8-mers | 0.0305 % of ANNNNAAN 8-mers
13 | ATAGCAAA | 0.0744 % of ANNNNAAN 8-mers | 0.0552 % of ANNNNAAN 8-mers | 0.078 % of ANNNNAAN 8-mers | 0.0454 % of ANNNNAAN 8-mers
14 | ACGCTAAT | 0.108 % of ANNNNAAN 8-mers | 0.14 % of ANNNNAAN 8-mers | 0.046 % of ANNNNAAN 8-mers | 0.0611 % of ANNNNAAN 8-mers
15 | AACATAAA | 0.101 % of ANNNNAAN 8-mers | 0.125 % of ANNNNAAN 8-mers | 0.0527 % of ANNNNAAN 8-mers | 0.0627 % of ANNNNAAN 8-mers
16 | ATCGTAAC | 0.0236 % of ANNNNAAN 8-mers | 0.0288 % of ANNNNAAN 8-mers | 0.0238 % of ANNNNAAN 8-mers | 0.0322 % of ANNNNAAN 8-mers
17 | AGGTTAAG | 0.0522 % of ANNNNAAN 8-mers | 0.0639 % of ANNNNAAN 8-mers | 0.0542 % of ANNNNAAN 8-mers | 0.052 % of ANNNNAAN 8-mers
18 | ACAATAAC | 0.0248 % of ANNNNAAN 8-mers | 0.0259 % of ANNNNAAN 8-mers | 0.0211 % of ANNNNAAN 8-mers | 0.0248 % of ANNNNAAN 8-mers
19 | AGAATAAA | 0.161 % of ANNNNAAN 8-mers | 0.182 % of ANNNNAAN 8-mers | 0.0757 % of ANNNNAAN 8-mers | 0.0892 % of ANNNNAAN 8-mers
20 | AGAGTAAC | 0.0206 % of ANNNNAAN 8-mers | 0.0322 % of ANNNNAAN 8-mers | 0.0234 % of ANNNNAAN 8-mers | 0.0264 % of ANNNNAAN 8-mers
21 | AGTTGAAA | 0.0477 % of ANNNNAAN 8-mers | 0.0489 % of ANNNNAAN 8-mers | 0.0531 % of ANNNNAAN 8-mers | 0.0512 % of ANNNNAAN 8-mers
22 | AACTAAAA | 0.0431 % of ANNNNAAN 8-mers | 0.0478 % of ANNNNAAN 8-mers | 0.0386 % of ANNNNAAN 8-mers | 0.0305 % of ANNNNAAN 8-mers
23 | ATCCCAAT | 0.0317 % of ANNNNAAN 8-mers | 0.038 % of ANNNNAAN 8-mers | 0.025 % of ANNNNAAN 8-mers | 0.033 % of ANNNNAAN 8-mers
24 | AATTCAAT | 0.121 % of ANNNNAAN 8-mers | 0.125 % of ANNNNAAN 8-mers | 0.0948 % of ANNNNAAN 8-mers | 0.125 % of ANNNNAAN 8-mers
25 | ATGTGAAC | 0.0374 % of ANNNNAAN 8-mers | 0.0386 % of ANNNNAAN 8-mers | 0.0367 % of ANNNNAAN 8-mers | 0.0388 % of ANNNNAAN 8-mers
26 | AGCTCAAA | 0.0252 % of ANNNNAAN 8-mers | 0.0213 % of ANNNNAAN 8-mers | 0.0242 % of ANNNNAAN 8-mers | 0.0264 % of ANNNNAAN 8-mers
27 | ATCCCAAA | 0.0263 % of ANNNNAAN 8-mers | 0.0253 % of ANNNNAAN 8-mers | 0.0343 % of ANNNNAAN 8-mers | 0.0297 % of ANNNNAAN 8-mers
28 | AATGGAAA | 0.242 % of ANNNNAAN 8-mers | 0.155 % of ANNNNAAN 8-mers | 0.268 % of ANNNNAAN 8-mers | 0.164 % of ANNNNAAN 8-mers
29 | ATCCAAAC | 0.0233 % of ANNNNAAN 8-mers | 0.0178 % of ANNNNAAN 8-mers | 0.0343 % of ANNNNAAN 8-mers | 0.0264 % of ANNNNAAN 8-mers
30 | AGTAAAAA | 0.0911 % of ANNNNAAN 8-mers | 0.0679 % of ANNNNAAN 8-mers | 0.103 % of ANNNNAAN 8-mers | 0.0578 % of ANNNNAAN 8-mers
